Compound activity: PubChem BioAssay, several laboratories
A selection: hits, their analogues and other compounds. The true share with any hit is near 0.5%.
phage Ecoli inh: growth loss of phage-infected E. coli, primary screen, RecBCD inhibitor project, absorbance, with phage, HTS; inhibition, % at 11.9 µM; 360,000 compounds, 0.26% hits; in the data active means inhibition above about 11%
E coli growth-1: E. coli growth inhibition, primary screen, OD600; Escherichia coli growth, 23 h; stronger effect = lower value; OD600 absorbance (no concentration beside the values); 330,000 compounds, 0.21% hits; AID 1053175, 2014;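 active means OD600 absorbance below the run mean of sample wells minus 3.6 SD, in any replicate, cut at about 0.56 in these data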
Tat export inh: E. coli Tat export inhibitors, primary screen, MC4100, TorA-mCherry reporter, fluorescence, single point | 340,000 compounds, 0.036% hits | inhibition, % at 10 µM;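 active means mean replicate inhibition at least 50% and at least half of replicates individually reaching 50%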;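 further: exported cargo escapes ClpAP degradation while cytoplasmic cargo is degraded and loses fluorescence; 0% = median of neutral control wells and 100% = median of NaSCN control wells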
AddAB inh: growth inhibition of E. coli expressing H. pylori AddAB, primary screen, AddAB inhibitor project, absorbance; 330,000 compounds, 0.29% hits; inhibition, % at 11.9 µM; in the data active means inhibition above about 12%;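 further: 0% = vehicle wells of infected cells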
E coli growth-2: E. coli V3065 growth inhibition, primary screen, counter-screen for AddAB inhibitor project, absorbance, OD600 | 18 h | inhibition, % at 11.9 µM | 330,000 compounds, 0.27% hits | AID 449728, 2010;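 active means inhibition above the campaign's mean inhibition across all tested compounds plus 3 SD, cut at about 9.9% in these data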;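 further: uninfected addAB+ strain grown without phage in ampicillin broth; 0% = DMSO wells and 100% = ciprofloxacin 0.95 µg/ml wells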
* marks the source's active call; other numbers are inactive results; ? = inconclusive; . = not tested or not shown.

SMILES	phage Ecoli inh	E coli growth-1	Tat export inh	AddAB inh	E coli growth-2
Cc1cc(C)cc(N=C2NC(=O)/C(=C/c3cccs3)S2)c1	2.6	0.692	5.6	0.3	-3.9
Cc1cc(C2=CC(=O)CC(c3ccc4c(c3)OCO4)C2)ccc1F (stereo unspecified)	.	0.655	.	.	.
S=c1[nH]nc(-c2cccnc2)n1N=C/C=C/c1ccco1	.	0.723	.	.	.
COC(=O)C(Cc1ccccc1)NS(=O)(=O)NC(Cc1ccccc1)C(=O)OC (stereo unspecified)	.	0.701	.	.	.
CCOc1ccc(N(CC(=O)Nc2ccc(C)cc2)S(=O)(=O)c2c(C)noc2C)cc1	18.0*	0.757	12.2	4.0	0.4
O=C(CC1CC=CCCC(=O)OCC2CCCN2C1=O)NC(CO)Cc1ccccc1 (stereo unspecified)	.	0.714	.	.	.
CC(C)CNC(=O)c1c(N)n(N=Cc2ccccn2)c2nc3ccccc3nc12	.	0.8	.	.	.
OC(c1cc(-c2ccc(C(F)(F)F)cc2)nc(C(F)(F)F)c1)C1CCCCN1 (stereo unspecified)	7.4	0.494*	12.3	3.2	6.2
O=S(=O)(NN=Cc1c(F)cccc1Cl)c1ccc(Cl)cc1	.	0.76	.	.	.
COCCCNC(=O)CSc1ccsc1[N+](=O)[O-]	5.6	0.686	-2.9	11.6	11.2*
CC(/C=C/c1ccc(O)cc1)=NO	.	0.739	.	.	.
O=C(COc1cccc2ccccc12)NN=Cc1ccccc1OCc1ccc(C(=O)O)cc1	.	0.735	.	.	.
O=c1[nH]c(=O)n(C2OC(CO)C(O)C(O)C2O)cc1F (stereo unspecified)	3.7	.	.	.	.
CCCCCCCCCCCCCCCC[n+]1ccc(C(N)=O)cc1	4.7	0.316*	51.5*	-0.7	-3.0
CS(=O)(=O)n1nc(-c2ccc(Cl)cc2)nc1N	2.0	0.665	4.3	-0.9	-1.7
Cc1cc(C(C#N)c2ccc(Cl)cc2)c(Cl)cc1NC(=O)c1cc(I)cc(I)c1O (stereo unspecified)	4.9	.	-8.9	8.4	11.0*
O=C(NN=Cc1cc([N+](=O)[O-])ccc1O)c1ccc2c(c1)OCCO2	.	0.649	.	.	.
CC1CN(CCc2ccccc2)C(=O)C1CC(=O)NCc1ccccc1 (stereo unspecified)	.	0.619	.	.	.
Cc1cc2nc3c(=O)[nH]c(=S)[nH]c3nc2cc1NC(=O)C(F)(F)F	9.4	0.656	-11.4	6.7	10.3*
O=C1CSC(=S)N1/N=C/c1ccc2c(c1)OCCO2	1.4	.	7.0	4.5	9.9*
COc1ccccc1NS(=O)(=O)c1cccc(C(=O)NN=Cc2ccc([N+](=O)[O-])o2)c1	.	0.626	.	.	.
CCCCCCCCCCCCCCCC[n+]1cccc(C(=O)N(CC)CC)c1	3.6	0.433*	?	-16.4	-4.4
[O-][N+]1=C2CCCC(=NO)C2=NC12CCCCC2	.	0.634	.	.	.
NC(Cc1ccc(O)cc1)c1nnc(C(CCC(=O)O)NC(=O)C2CCNCC2)o1 (stereo unspecified)	.	0.667	.	.	.
CC(C)CC(CC#N)N1CCN(CCc2ccccc2)CCC1=O (stereo unspecified)	.	0.69	.	.	.
SMILES	phage Ecoli inh	E coli growth-1	Tat export inh	AddAB inh	E coli growth-2
O=C(Nc1nnc(C2=COCCO2)o1)c1cccc(Br)c1	-3.4	0.479*	0.5	2.6	-3.0
O=[N+]([O-])/C=C/c1cc2ccccc2[nH]1	3.4	0.5*	1.0	-0.7	-1.4
O=[N+]([O-])c1ccc(C=Nc2cccc3ccccc23)s1	.	0.51*	4.3	-1.2	-0.6
CNCC(Cc1ccccc1)NCC(Cc1cccc2ccccc12)NCCc1ccc(C)cc1 (stereo unspecified)	.	0.0475*	.	.	.
O=C(Nc1ccc(Cl)c(Cl)c1)Nc1ccccc1O	7.4	0.455*	11.7	4.3	5.1
CC1CN(C(C)CO)C(=O)c2cc(NC(=O)NC3CCCCC3)ccc2OC1CN(C)C(=O)Nc1ccccc1 (stereo unspecified)	.	0.658	.	.	.
Cc1ccc(OCC(=O)Nc2ccc3c(c2)CCC3)c([N+](=O)[O-])n1	4.9	0.688	-2.9	1.2	1.3
Cc1nnc(SCC2=C(C(=O)O)N3C(=O)C(NC(=O)COc4ccc(F)cc4)C3SC2)s1 (stereo unspecified)	3.0	0.546*	-1.6	1.4	-2.8
Cc1cc(C(=O)NN=Cc2ccc([N+](=O)[O-])s2)n[nH]1	.	0.457*	.	.	.
COC(=O)NN=Cc1ccc(OC(=O)c2ccco2)cc1	.	0.667	.	.	.
Cc1cccc(N2C(=O)Cc3ccccc3C2=O)c1	0.2	0.533*	-5.7	0.2	-0.4
NC1=C(Br)C(=O)c2ncccc2C1=O	35.1*	.	-15.0	.	.
Cc1cc(C)nc(NN=Cc2cc(Br)ccc2O)n1	.	0.697	.	.	.
S=C(NCc1ccco1)Nc1ccc(Cl)c(Cl)c1	8.7	0.47*	-2.5	8.9	8.3
CCn1cc(C(=O)O)c(=O)c2cc3c(cc21)OCO3	.	.	.	97.0*	96.5*
COc1ccccc1C=CCN1CCCC(CCC(=O)NCc2ccc(F)c(F)c2)C1 (stereo unspecified)	.	0.689	.	.	.
COCCn1c(SCC(=O)NCc2ccc3c(c2)OCO3)nnc1C(C)C	0.8	0.664	-5.7	2.1	-1.8
